Source: ChEMBL document CHEMBL4513216, “Probing the Open Global Health Chemical Diversity Library for Multistage-Active Starting Points for Next-Generation Antimalarials” (ACS Infect Dis, 2020)
Hit rate of the full screen: of about 69,000 compounds, about 8,600 (12%) showed an effect of 50% or more. The list comes from a sample in which strong results are over-represented; it also holds similar structures and randomly drawn compounds.

The compounds below were run on Plasmodium berghei (assay: Screen against P. berghei liver stage (PbLuc), transformed with Luciferase, at 10uM). Details: tested at 10 uM.
Format: functional, HepG2

SMILES | INHIBITION [%]
Cc1ccc(C(=O)N2[C@@H]3CC[C@H]2CC(=O)N(C)C3)c(=O)[nH]1 | -1.85
CC(COc1ccc(F)cc1F)NC(=O)NCCN1CCOCC1 (stereo not given) | -32.4
Cc1noc([C@@H]2CC[C@@H]3[C@@H](CCN3c3nnc(C)s3)O2)n1 | 50.4
Fc1ccc(CN2CCCC2c2cncc(-n3ccnc3)n2)cc1 (stereo not given) | 22.7
Cc1cc(C)n(CCCN(CCN2CCOCC2)Cc2ccco2)n1 | 7.6
Cc1nsc(C(=O)NCCc2ccccc2)n1 | -67.9
O=C(NCc1ccoc1)Nc1cc(C(F)(F)F)c[nH]c1=O | -45.5
O=S(=O)(Cc1ccc(F)cc1F)NCCOc1cccnc1 | 46.1
CCCc1nc(CNC(C)Cn2cccn2)cs1 (stereo not given) | -31.5
O=C(Nc1ccc(F)c(F)c1)N1CCC2(CCC(=O)N(C3CC3)C2)CC1 | 36
O=S(=O)(NCCCn1cncn1)c1ccc2c(c1)CCCC2 | 50.4
O=C(N1CCCC1)N1CCc2onc(COc3cccnc3)c2C1 | 20.6
O=C(CCNc1ncccn1)Nc1cc(C(F)(F)F)c[nH]c1=O | -1.7
c1cnc(N2CCCC(c3csc(Nc4cnccn4)n3)C2)nc1 (stereo not given) | 61.3
O=C(c1cncs1)N1CCOCC(Cc2ccccn2)C1 (stereo not given) | 13.94
Cc1cc(C2CCCCCN2Cc2cn(C)nc2C)no1 (stereo not given) | 6.32
O=C(NCc1cc[nH]n1)NCC(O)c1ccccc1F (stereo not given) | 7.12
Cc1nccn1-c1ccc(NC(=O)C2CCCN2CC2CC2)cc1 (stereo not given) | 55.4
CN1CCN(C(=O)[C@@H]2C[C@@H]3CCN(c4cccc(F)c4)C[C@H]3O2)CC1 | 23.3
CC(=O)N1CCCC(c2ccc(Br)cn2)C1 (stereo not given) | 29.2
COc1ccc(CNC(=O)Nc2cccnc2N2CCCC2)cc1 | 19.2
COCCCNC(=O)Cn1c(-c2cccc(Cl)c2)nc(C)cc1=O | 14.6

SMILES | INHIBITION [%]
Cc1ccc(C(=O)N2CCC3(CC2)COCCN(S(C)(=O)=O)C3)cc1C | -4.88
CCS(=O)(=O)N1CCOC2(CCCN(c3ccccn3)C2)C1 (stereo not given) | 50.7
CN(Cc1ccco1)[C@@H]1CN(C(=O)C2CCOCC2)C[C@@H]2CCCO[C@@H]21 | 37.1
CC1c2ncc(CN3CCN(C)CC3)n2CCN1Cc1cccnc1 (stereo not given) | 34.8
CCN1CCCC(CNC(=O)CCc2ccc(OC)c(F)c2)C1 (stereo not given) | 11.5
Cc1ccc(CN2CCn3cc(CNC(=O)c4cnn(C)c4)nc3C2)s1 | 16.8
COCCN1CCN(c2ccc(CN(C)C)cn2)CC1 | -14.3
Cc1cc(C)c2nc(C)c(C(=O)N3CCC(N4CCCC4)CC3)cc2c1 | 31
CN(CCCNC(=O)c1ccc(C#N)cc1)CC(F)(F)F | 21.8
Cn1cc(-c2nnn3c2COC(CNC(=O)c2cccs2)C3)cn1 (stereo not given) | 8.64
NC1CCCCN(Cc2cc(C3CCCCC3)no2)C1 (stereo not given) | 57.8
Cc1ocnc1C(=O)N(C)[C@@H]1CC[C@@H](n2ccnc2C)[C@@H]1O | 45.9
CCc1[nH]c2c(CNC(=O)C3CCN(C)C3)cc(C)cc2c1C (stereo not given) | 14.9
COCC(=O)N1CCC(Cc2nccnc2-c2c(C)n[nH]c2C)C1 (stereo not given) | 17.4
O=C(N1CCCC1)N1CCn2c(nnc2C2CCCN2)C1 (stereo not given) | 27.5
O[C@@H]1C[C@H]2CN(CC3CCCCC3)[C@H](Cc3ccccc3)CN2C1 | 16.2
NS(=O)(=O)c1cccnc1Nc1cccc(Cl)c1Cl | 27.4
CN(C)c1nc2c(c(N(C)C)n1)CCN(C(=O)CN1C[C@H]3CC[C@@H]1C3)C2 | 11.7
CCNC(=O)NC(=O)CSC(C)c1ccccc1F (stereo not given) | -32.3
CNc1nc2cn(-c3cccc(OC)c3)c(=O)c-2c[nH]1 | -98.45
CN1CCO[C@@H]2CN(S(=O)(=O)c3ccccc3)C[C@@H]2C1 | 25.6
O=S(=O)(CC1CCCN1S(=O)(=O)c1cccnc1)c1ccccc1 (stereo not given) | 13.2

SMILES | INHIBITION [%]
Cc1cc(C(=O)NC(C)Cc2ccccc2Cl)n(C)n1 (stereo not given) | -39.3
COC(=O)c1ccc(Cn2cnc(C#N)n2)cc1 | 6.23
CN(Cc1cccnc1)Cc1cncc2c1CCN(Cc1ccoc1)C2 | 28.5
Cn1c(=O)c2sccc2n(Cc2ccccc2)c1=O | 36.8
CC(C)(C)c1cnc(CN2CCC(CO)CC2)o1 | 39.7
CCc1cc(CNC(=O)N(C2CC2)C(C)c2ccco2)[nH]n1 (stereo not given) | 55.9
CCC(=O)Nc1cccc(OCC(=O)N(C)Cc2ccon2)c1 | 20.2
CNc1cc(C2CCCN2S(=O)(=O)c2cccc(F)c2)ccn1 (stereo not given) | 2.71
CCS(=O)(=O)c1ccccc1N1CCC(NC(=O)C(C)C)CC1 | -25.8
Cn1ccnc1CN1CCC(F)(F)C2(CCN(c3cnccn3)C2)C1 (stereo not given) | -38.9
COc1cccc(CSCC(=O)NCc2cccnc2)c1 | 54.5
COCCN1C(=O)C2(CCN(CC3CC3)CC2)c2ccccc21 | 55.7
CN(C)C1CC2(CCN(C(=O)C3(C#N)CC3)CC2)c2ccccc21 (stereo not given) | 57.5
CCCC(O)CN1CC(C)(C)CN(C(=O)c2ccc(Cl)cc2)CC1=O (stereo not given) | 46.4
O=C(NCc1cnn2cccnc12)c1cccc(CC2CCNCC2)c1 | 77.7
O=c1c(Cc2ccccc2)c(O)ccn1Cc1cccs1 | -23.5
CC(C)Nc1cc(-c2c[nH]nc2C2CCN(C(=O)C3CC3)C2)ccn1 (stereo not given) | 87.85
CCc1noc(CN2CCN(C(=O)N(C)C)CC2)n1 | -27.3
CCc1nc(-c2ccnc(N3CCNCC3)n2)no1 | 29.6
Cn1cc(-c2nc(C3CCN(CC4CC4)CC3)cc3c2ncn3C)cn1 | 61.5
Cc1ccnc(NCc2cn3nc(C)sc3n2)n1 | 65.2
Cc1nc(N)cc(C2CCN2CCOc2ccccc2)n1 (stereo not given) | -0.232

SMILES | INHIBITION [%]
COc1ccc(Cl)cc1Nc1nc(N)c(C(C)=O)s1 | 9.32
CCc1nnc(N2C[C@@H](NC(C)=O)[C@H](c3ccc(C)o3)C2)s1 | 44.3
Cc1ccccc1OCC(=O)N1CCCC(CNS(C)(=O)=O)C1 (stereo not given) | -3.8
O=c1c(Cc2ccccc2)c(O)ccn1Cc1ccco1 | 34
Cc1noc([C@H]2C[C@H]3OCC[C@H]3N(C3CCC3)C2)n1 | 92
COc1cc(N2CCCC3(CCN(c4cncnc4)C3=O)C2)ncn1 (stereo not given) | 53
Cc1cccc(NC2CCc3c2[nH]c(=O)n(C2CCCCC2)c3=O)c1C (stereo not given) | 84
Cn1cc(NC(=O)N2CCC2c2ccccc2)ccc1=O (stereo not given) | 6.1
CO[C@@H]1CCN(C(=O)Cc2cccc(F)c2)[C@H]1Cc1cccnc1 | 19.6
Cc1cc(O)nc(C2CCCN(CCO)C2)n1 (stereo not given) | -0.232
Cc1ncc(CN2CCCC(c3nc4ccccc4n3C(C)C)C2)s1 (stereo not given) | -21.4
Brc1ccc(NCc2ccc(Cn3ccnc3)cc2)nc1 | -51.4
CCC(C(=O)NC)N(c1cccc(C)c1)S(C)(=O)=O (stereo not given) | 0.547
CCOCC1c2c(cnn2C)CCN1C(=O)c1cc(C)on1 (stereo not given) | 37.6
Cc1nc(C2CCCN2C(=O)Cc2ccc(F)cc2)ncc1C(N)=O (stereo not given) | 19.6
Cc1nn(C)c(C)c1-c1ccnc(N2CCCN(CC(C)C)CC2)n1 | 24.3
CC(=O)N1N=C(c2cccs2)OC1C(=O)Nc1ccc(C(C)C)cc1 (stereo not given) | 6.55
Cc1ccc(CNC(=O)c2ccc(=O)n(C)n2)c(OC2CCCC2)c1 | 5.91
CC(C)C[C@H](NCc1cc(O)c2cccc(F)c2n1)C(N)=O | 3.03
Cc1cc(C2NC(=O)CN2Cc2ccc(Br)cc2)cc(C)c1O (stereo not given) | 60.4
CC1=Nc2c(c(=O)[nH]n2C(C)C)C(c2ccc3c(c2)OCCO3)S1 (stereo not given) | -14.1
CN(C)S(=O)(=O)N1C[C@H]2CC[C@@H](C1)N(Cc1ccc3c(c1)OCCO3)C2 | 20.6

SMILES | INHIBITION [%]
CN1CC2(CCN(Cc3ccoc3)CC2)COc2ccccc2S1(=O)=O | 13.7
O=C(NC1CCC1)C1=NOC2(CCN(Cc3ccc(F)cc3)C2)C1 (stereo not given) | 64.9
CCn1nc(Br)nc1Sc1ccccc1NC(C)=O | 12.4
O=C1COC2(CCN(c3cccc(F)c3)CC2)CN1Cc1ccccn1 | 42.3
CCOC(=O)CSc1nnc([C@@H](N)C(C)CC)o1 (stereo not given in full) | -30.6
CN(Cc1ncnn1C)c1ccnc(Cc2ccccc2)n1 | -7.16
Cc1cnc2n(c1=O)C(CC(=O)NCc1ccc(Cl)cc1)CS2 (stereo not given) | 61.2
CNC(=O)[C@@H]1C[C@@H](N)CN1c1nnc(-c2ccccc2)s1 | 74.9
CCCc1noc(CCC(=O)N2CCCC2c2cccc(OC)c2)n1 (stereo not given) | -34
Cc1noc2ncc(C(=O)NCC3CCCOC3)cc12 (stereo not given) | -6.45
c1cnc2ccc(C[C@@H]3CC[C@H](CN4CCCOCC4)O3)cc2c1 | 23.5
COc1ccc(F)c(NCc2ccc(C(=O)N(C)C)[nH]2)c1 | -22.6
CC1CN(Cc2ccc(C#N)cc2F)CCN1Cc1nccn1C (stereo not given) | 11.433
CC(C)NC(=O)C[C@@H]1CCNC[C@@H]1Cc1cc(-c2ccccn2)on1 | -14.2
CNc1cncc(C2CCCN2C(=O)Cn2c(=O)oc3ccccc32)n1 (stereo not given) | 23.4
Cn1ncc2c(NCCn3cccc3)nc(C3CCCC3)nc21 | 29.4
Cc1nnc(C[C@@H]2COC[C@H]3CN(C(=O)C4=CCCC4)C[C@@H]23)o1 | 36.4
O=C(CN1CCC(Nc2ncccn2)CC1)Nc1ccccc1 | 66.1
COc1ccccc1CN(C)C(=O)CN1C(=O)OC[C@@H]1c1ccccc1 | 28.5
Cc1nc(CN2CCCC(Cn3cc(CCO)nn3)C2)c[nH]1 (stereo not given) | 18.5
O=C(c1ccc2nncn2c1)N1CCCC(n2ccnc2)C1 (stereo not given) | 16.9
CN1CCCc2cc(CNC(=O)c3cccnc3O)ccc21 | -18.8
